Compounds without any hit were thinned out: in the full panel of roughly 83,000, 20% have a hit.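 96-well plates, one dose, 48 hours. Percent growth reported; active if below 10.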 Calls of active or inactive are those of the source.
Columns and labels:
Assay in all cases: NCI-60 one-dose screen, 48 h (100 = growth as untreated, 0 = no growth, -100 = all killed)
Conditions in all cases: 10 µM unless noted
T-47D breast = tested on: T-47D breast
BT-549 breast = tested on: BT-549 breast
MDA-MB-435 melanoma = tested on: MDA-MB-435 melanoma
SW-620 colon = tested on: SW-620 colon
MCF7 breast = tested on: MCF7 breast
HCT-116 colon = tested on: HCT-116 colon
HCC-2998 colon = tested on: HCC-2998 colon
KM12 colon = tested on: KM12 colon

Measured: growth

COc1ccc(C(=O)/C=C/c2cc(C(=O)c3cc(OC)c(OC)c(OC)c3)ccc2OC)cc1
inactive: T-47D breast 68% | BT-549 breast 73.7% | MDA-MB-435 melanoma 51.8% | SW-620 colon 13.8% | MCF7 breast 20.9% | HCT-116 colon 19.8% | HCC-2998 colon 93.1%

COC(=O)CCCCCCN=Cc1c(O)c(O)c(C(C)C)c2cc(C)c(-c3c(C)cc4c(C(C)C)c(O)c(O)c(C=NCCCCCCC(=O)OC)c4c3O)c(O)c12
active: MCF7 breast 7.98% | HCT-116 colon 8.17%
inactive: T-47D breast 20.6% | BT-549 breast 38.6% | MDA-MB-435 melanoma 17.2% | SW-620 colon 17.9% | HCC-2998 colon 32.6% | KM12 colon 18.2%

CCNc1nc(N2CC(=O)Nc3cc(OC)ccc32)c2ccccc2n1
active: BT-549 breast -22.2% | MDA-MB-435 melanoma -25.8% | MCF7 breast 3.09% | HCT-116 colon -14.1% | HCC-2998 colon -20.8%
inactive: T-47D breast 11.6% | SW-620 colon 21.5%

O=C1CCC(=O)N1Cc1ccccc1
inactive: T-47D breast 113% | BT-549 breast 111% | MDA-MB-435 melanoma 99.4% | SW-620 colon 100% | MCF7 breast 91.5% | HCT-116 colon 98.6% | HCC-2998 colon 101% | KM12 colon 96.4%

COc1ccc(/C=C/c2nc(N3CCOCC3)c3nc(Cl)c(Cl)cc3n2)cc1OC
inactive: T-47D breast 88.2% | BT-549 breast 99.9% | MDA-MB-435 melanoma 99.8% | SW-620 colon 109% | MCF7 breast 111% | HCT-116 colon 89.3% | HCC-2998 colon 103% | KM12 colon 93.9%

O=C(Nc1cc(C(F)(F)F)cc(C(F)(F)F)c1)Nc1ccc(OCc2nnc(-c3ccc(Cl)cc3)o2)c(F)c1
active: MDA-MB-435 melanoma 9.18% | MCF7 breast 6.03% | HCT-116 colon 7.81%
inactive: T-47D breast 13.2% | BT-549 breast 22.8% | SW-620 colon 22.8% | HCC-2998 colon 20.3% | KM12 colon 13.7%

COc1ccc(/C=C/c2cc(N3CCOCC3)c3cc(F)c(F)cc3n2)cc1OC
inactive: T-47D breast 37.9% | BT-549 breast 45.2% | MDA-MB-435 melanoma 51% | SW-620 colon 45.8% | MCF7 breast 22.1% | HCT-116 colon 24.5% | HCC-2998 colon 29% | KM12 colon 33.3%

CN(C)C/C=C/C(=O)Nc1cc2c(Nc3cccc(Cl)c3F)ncnc2cc1OCCOC(F)F
active: T-47D breast -4.28%
inactive: BT-549 breast 41% | MDA-MB-435 melanoma 15.4% | SW-620 colon 31% | MCF7 breast 35.1% | HCT-116 colon 25.7% | HCC-2998 colon 68.3% | KM12 colon 80.7%

CCCC1OC(c2ccc(C(C)C)cc2)OCC1CC (stereo unspecified)
inactive: T-47D breast 85.7% | BT-549 breast 102% | MDA-MB-435 melanoma 105% | SW-620 colon 112% | MCF7 breast 94.7% | HCT-116 colon 93.9% | HCC-2998 colon 103% | KM12 colon 107%

CC(C)C[C@H](NC(=O)Cn1ccc(NCc2ccccc2)cc1=O)B(O)O
inactive: MCF7 breast 28.9% | KM12 colon 24.7%
active: T-47D breast -14.6% | BT-549 breast 3.58% | MDA-MB-435 melanoma -62.2% | SW-620 colon 4.73% | HCT-116 colon -47.7% | HCC-2998 colon 0.885%

COC1=CC(c2ccc[nH]2)=N/C1=C\c1[nH]c(C)c(C(=O)CCC(=O)Oc2ccc3c(c2)CCC2C3CC[C@]3(C)[C@@H](O)CC[C@@H]23)c1C (stereo partly specified)
active: SW-620 colon -51.1% | HCT-116 colon -84.2% | HCC-2998 colon 9.51% | KM12 colon 3.48%
inactive: T-47D breast 20.5% | BT-549 breast 27% | MDA-MB-435 melanoma 11.9% | MCF7 breast 13.6%

COc1ccc(C(=O)/C=C/c2cccc([N+](=O)[O-])c2)c(OC)c1
inactive: T-47D breast 26.6% | MDA-MB-435 melanoma 15.2% | HCC-2998 colon 36.6% | KM12 colon 13.2%
active: BT-549 breast 4.85% | SW-620 colon -67.4% | MCF7 breast 7.98% | HCT-116 colon -80.1%

Cc1cc(NC(=O)COC(=O)c2sc3cc(F)ccc3c2Cl)no1
inactive: T-47D breast 102% | BT-549 breast 117% | MDA-MB-435 melanoma 108% | SW-620 colon 108% | MCF7 breast 106% | HCT-116 colon 103% | HCC-2998 colon 112% | KM12 colon 108%

CCOC(=O)C(Cc1ccccc1)n1c(O)c(C=Nc2ccc(C(=O)OCCN(CC)CC)cc2)sc1=O (stereo unspecified)
inactive: T-47D breast 81.6% | BT-549 breast 96.3% | MDA-MB-435 melanoma 90.1% | SW-620 colon 97.6% | MCF7 breast 74.5% | HCT-116 colon 104% | HCC-2998 colon 108% | KM12 colon 83.5%

COc1cc(OC)c(C(=O)/C=C/c2ccc(C#N)cc2)c(OC)c1
active: BT-549 breast -7.5% | MDA-MB-435 melanoma 5.64% | SW-620 colon 9.15% | KM12 colon 7.74%
inactive: T-47D breast 18.5% | MCF7 breast 13.8% | HCT-116 colon 10.2% | HCC-2998 colon 36.8%

COc1ccc(S(=O)(=O)Nc2cc(/C=C\c3cc(OC)c(OC)c(OC)c3)cc(OC)c2OC)cc1OC
active: MDA-MB-435 melanoma -66.5%
inactive: T-47D breast 43.8% | BT-549 breast 47% | SW-620 colon 25.5% | MCF7 breast 18.1% | HCT-116 colon 15.6% | HCC-2998 colon 21.1% | KM12 colon 21.7%

CC[C@H](C)[C@H]1NC(=O)[C@@H](N[C@](C)(O)[C@@H](N)CC(C)C)[C@@H](C)OC(=O)[C@H](Cc2ccc(OC)cc2)N(C)C(=O)[C@@H]2CCCN2C(=O)[C@H](CC(C)C)NC(=O)[C@@H](C)C(=O)[C@H](C(C)C)OC(=O)C[C@@H]1O
active: T-47D breast -15.4% | BT-549 breast -45.9% | MDA-MB-435 melanoma -35.4% | SW-620 colon 0.636% | MCF7 breast 2.76% | HCT-116 colon -15.1% | HCC-2998 colon -26.8% | KM12 colon -14.8%

O=C1C2=C(C(=O)c3c(O)ccc(O)c31)N(c1cccnc1)Cc1ccccc1O2
active: T-47D breast -28.4% | BT-549 breast -54.1% | MDA-MB-435 melanoma -14.2% | SW-620 colon -45.9% | MCF7 breast -18% | HCT-116 colon -71% | HCC-2998 colon -31.2% | KM12 colon -4.03%

COc1ccc(-c2nc3sccn3c2-c2ccnc(NCCCNS(=O)(=O)c3ccc(C)cc3)n2)cc1
inactive: BT-549 breast 42.5% | MDA-MB-435 melanoma 23.4% | SW-620 colon 38.6% | MCF7 breast 34.3% | HCT-116 colon 25% | HCC-2998 colon 25.9% | KM12 colon 20.6%
active: T-47D breast -6.34%

O=S(=O)(NCCNc1cc(-c2cn(-c3ccccc3)nc2-c2ccccc2)ccn1)c1cccc2ccccc12
inactive: T-47D breast 24.3% | BT-549 breast 49.3% | MDA-MB-435 melanoma 46.3% | SW-620 colon 62.5% | MCF7 breast 28.2% | HCT-116 colon 34.8% | HCC-2998 colon 56.4% | KM12 colon 41.6%

C=C1C(=O)O[C@H]2[C@H]1CC/C(Cn1cc(-c3ccc(N)cc3)nn1)=C\CC[C@@]1(C)O[C@@H]21
active: T-47D breast -40.4% | BT-549 breast -43.3% | MDA-MB-435 melanoma -7.57% | SW-620 colon -44.8% | MCF7 breast 2.62% | HCT-116 colon -56%
inactive: HCC-2998 colon 50.8% | KM12 colon 51.5%

CCN(CC)P(=O)(N(CC)CC)N(CCCSC/C=C(\C)CC/C=C(\C)CCC=C(C)C)CCCN1CCN(C)CC1
inactive: T-47D breast 88.9% | BT-549 breast 102% | MDA-MB-435 melanoma 100% | SW-620 colon 101% | MCF7 breast 97.6% | HCT-116 colon 97.1% | HCC-2998 colon 104% | KM12 colon 108%

O=S(=O)(NCCCNc1cc(-c2cn(-c3ccccc3)nc2-c2cccc(O)c2)ccn1)c1ccc(Cl)cc1
inactive: BT-549 breast 11.7% | MDA-MB-435 melanoma 16.4% | SW-620 colon 15.6% | MCF7 breast 11% | HCT-116 colon 15% | KM12 colon 12.5%
active: T-47D breast 8.59% | HCC-2998 colon -44.9%

CCOC(=O)C1=C(C)NC(=O)NC1c1ccc(OCC(=O)N/N=C/c2ccc(Cl)cc2)cc1 (stereo unspecified)
inactive: T-47D breast 87.1% | BT-549 breast 87.5% | MDA-MB-435 melanoma 90.6% | SW-620 colon 94.2% | MCF7 breast 90.1% | HCT-116 colon 94.2% | HCC-2998 colon 97.5% | KM12 colon 96.3%

O=C(c1c[nH]c2ccccc12)C(Sc1nc2ccccc2c(=O)[nH]1)c1ccccc1 (stereo unspecified)
inactive: T-47D breast 81% | BT-549 breast 87.2% | MDA-MB-435 melanoma 115% | SW-620 colon 110% | MCF7 breast 101% | HCT-116 colon 95.1% | HCC-2998 colon 112% | KM12 colon 106%

CC(Br)C(OC(=O)c1ccccc1Cl)c1cc2c(cc1Br)OCO2 (stereo unspecified)
inactive: T-47D breast 74.9% | BT-549 breast 109% | MDA-MB-435 melanoma 75.3% | SW-620 colon 84.6% | MCF7 breast 95.2% | HCT-116 colon 66.6% | HCC-2998 colon 90.7% | KM12 colon 89%

Nc1c(C(=O)Nc2ccccc2)sc2nc3c(cc12)CCC3
inactive: T-47D breast 101% | BT-549 breast 81.7% | SW-620 colon 53.1% | MCF7 breast 51.8% | HCT-116 colon 66.6% | HCC-2998 colon 89.4% | KM12 colon 52.8%
active: MDA-MB-435 melanoma -1%

COc1ccc(/C=C(\C#N)c2ccc([N+](=O)[O-])cc2)c2ccccc12
inactive: T-47D breast 46.9% | BT-549 breast 27.9% | MDA-MB-435 melanoma 62.6% | SW-620 colon 74.4% | MCF7 breast 71.8% | HCT-116 colon 43.4% | HCC-2998 colon 80% | KM12 colon 75.6%

CC1CCc2c(sc(NC(=O)CSc3nnc4ccccn34)c2C(N)=O)C1 (stereo unspecified)
inactive: T-47D breast 105% | BT-549 breast 142% | MDA-MB-435 melanoma 99% | SW-620 colon 109% | MCF7 breast 96% | HCT-116 colon 104% | HCC-2998 colon 105% | KM12 colon 108%

CCC1CCc2nc3sc(C(=O)Nc4ccccc4C)c(N)c3cc2C1 (stereo unspecified)
active: MDA-MB-435 melanoma -38.4%
inactive: T-47D breast 63.6% | BT-549 breast 74.7% | SW-620 colon 26.9% | MCF7 breast 15.2% | HCT-116 colon 25.5% | HCC-2998 colon 62.2% | KM12 colon 29.6%

O=C1Nc2cc(Cl)ccc2Oc2cc(Oc3ccccc3)ccc21
active: MDA-MB-435 melanoma -3.81%
inactive: T-47D breast 48.5% | BT-549 breast 56.4% | SW-620 colon 16.6% | MCF7 breast 29% | HCT-116 colon 27.8% | HCC-2998 colon 60.6% | KM12 colon 20%

Reference: PubChem BioAssay (NCI)
